Reference: article PMC7862700, “An all-to-all approach to the identification of sequence-specific readers for epigenetic DNA modifications on cytosine”

Columns and labels:
Experiment in all cases: DAPPL (digital affinity profiling via proximity ligation, sequencing); 10 mM Tris-HCl pH 7.5, 50 mM NaCl, 1 mM DTT, 4% glycerol, room temperature, 30 min; GST-TFs on glutathione beads, 16-mer random dsDNA library, 0.1% formaldehyde crosslink after washing; high values mean tight binding
FLI1 = molecular target: T1, FLI1 (Homo sapiens, UniProt Q01543 1-452); conditions: protein: recombinant; tags: N-terminal GST; dsDNA, one strand shown
T1 sequence: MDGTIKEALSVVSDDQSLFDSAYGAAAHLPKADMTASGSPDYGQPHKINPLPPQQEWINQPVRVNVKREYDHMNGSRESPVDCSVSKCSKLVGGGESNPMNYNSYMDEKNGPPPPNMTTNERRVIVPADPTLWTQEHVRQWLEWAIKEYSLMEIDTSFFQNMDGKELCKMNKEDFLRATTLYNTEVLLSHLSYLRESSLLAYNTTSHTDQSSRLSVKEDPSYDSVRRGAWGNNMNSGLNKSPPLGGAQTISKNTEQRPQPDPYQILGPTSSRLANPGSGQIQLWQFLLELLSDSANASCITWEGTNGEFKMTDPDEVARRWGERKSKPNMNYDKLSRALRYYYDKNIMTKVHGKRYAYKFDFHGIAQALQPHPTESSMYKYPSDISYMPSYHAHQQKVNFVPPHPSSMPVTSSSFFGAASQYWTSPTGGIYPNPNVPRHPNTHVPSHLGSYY
Method in brief: (§1)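 Binding signal is each hexamer's read frequency for a factor divided by its frequency in the tag-only sample. The factors were GST-fused human transcription factors from yeast, captured on glutathione beads, DNA-barcoded and pooled with that sample. Pools were incubated with 200 nmole of a random double-stranded 16-mer DNA library in Tris/NaCl/DTT/glycerol buffer at room temperature for 30 min, then washed, crosslinked with 0.1% formaldehyde, proximity-ligated with BsaI/T4 ligase (1 h, 37 °C), PCR-amplified and sequenced on an Illumina NextSeq500.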

ELK1 = molecular target: T2, ELK1 (Homo sapiens, UniProt P19419 1-428); conditions: protein: recombinant; tags: N-terminal GST; dsDNA, one strand shown
T2 sequence: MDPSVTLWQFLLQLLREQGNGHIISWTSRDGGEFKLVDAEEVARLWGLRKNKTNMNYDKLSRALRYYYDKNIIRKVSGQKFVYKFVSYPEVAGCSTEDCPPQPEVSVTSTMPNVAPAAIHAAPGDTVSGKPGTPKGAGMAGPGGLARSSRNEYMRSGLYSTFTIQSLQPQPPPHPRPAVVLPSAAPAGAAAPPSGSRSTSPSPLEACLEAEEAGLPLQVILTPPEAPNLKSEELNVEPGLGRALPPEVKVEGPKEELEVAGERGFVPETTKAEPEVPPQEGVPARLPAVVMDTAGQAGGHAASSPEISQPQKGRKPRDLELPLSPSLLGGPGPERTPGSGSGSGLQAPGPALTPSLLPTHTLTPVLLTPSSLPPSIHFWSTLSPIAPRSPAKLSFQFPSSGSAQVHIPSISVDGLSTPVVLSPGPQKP
Method in brief: as §1

GABPA = molecular target: T3, GABPA (Homo sapiens, UniProt Q06546 1-454); conditions: protein: recombinant; tags: N-terminal GST; dsDNA, one strand shown
T3 sequence: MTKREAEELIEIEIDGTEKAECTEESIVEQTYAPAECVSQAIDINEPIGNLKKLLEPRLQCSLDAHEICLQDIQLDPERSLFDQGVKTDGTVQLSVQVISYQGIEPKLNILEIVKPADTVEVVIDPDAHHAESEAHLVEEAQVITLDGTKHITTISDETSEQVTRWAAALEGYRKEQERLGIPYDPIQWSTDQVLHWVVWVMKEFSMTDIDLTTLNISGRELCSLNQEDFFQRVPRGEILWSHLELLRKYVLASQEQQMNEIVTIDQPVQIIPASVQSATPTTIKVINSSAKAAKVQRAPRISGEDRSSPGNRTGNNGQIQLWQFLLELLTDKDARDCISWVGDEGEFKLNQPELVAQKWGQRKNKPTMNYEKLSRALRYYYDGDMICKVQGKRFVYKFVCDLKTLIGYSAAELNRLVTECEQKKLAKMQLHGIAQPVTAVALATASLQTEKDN
Method in brief: as §1

ERG = molecular target: T4, ERG (Homo sapiens, UniProt P11308 1-479); conditions: protein: recombinant; tags: N-terminal GST; dsDNA, one strand shown
T4 sequence: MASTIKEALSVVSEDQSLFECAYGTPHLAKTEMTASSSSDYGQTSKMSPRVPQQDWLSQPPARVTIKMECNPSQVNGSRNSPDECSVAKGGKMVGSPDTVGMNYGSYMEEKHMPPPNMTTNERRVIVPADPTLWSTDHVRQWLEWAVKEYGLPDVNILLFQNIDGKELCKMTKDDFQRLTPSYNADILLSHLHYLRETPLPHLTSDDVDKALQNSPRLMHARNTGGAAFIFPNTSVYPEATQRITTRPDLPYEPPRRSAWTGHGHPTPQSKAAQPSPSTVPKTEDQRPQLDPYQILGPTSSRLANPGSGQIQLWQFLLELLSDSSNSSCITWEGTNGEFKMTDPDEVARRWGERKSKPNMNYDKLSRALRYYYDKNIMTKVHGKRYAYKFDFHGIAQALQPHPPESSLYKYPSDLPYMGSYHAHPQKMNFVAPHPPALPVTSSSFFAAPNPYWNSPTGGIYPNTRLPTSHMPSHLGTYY
Method in brief: as §1

ELF1 = ELF1 (Homo sapiens, UniProt P32519 1-619); conditions: protein: recombinant; tags: N-terminal GST; dsDNA, one strand shown
Method in brief: as §1

EHF = molecular target: T5, EHF (Homo sapiens, UniProt Q9NZC4 1-300); conditions: protein: recombinant; tags: N-terminal GST; dsDNA, one strand shown
T5 sequence: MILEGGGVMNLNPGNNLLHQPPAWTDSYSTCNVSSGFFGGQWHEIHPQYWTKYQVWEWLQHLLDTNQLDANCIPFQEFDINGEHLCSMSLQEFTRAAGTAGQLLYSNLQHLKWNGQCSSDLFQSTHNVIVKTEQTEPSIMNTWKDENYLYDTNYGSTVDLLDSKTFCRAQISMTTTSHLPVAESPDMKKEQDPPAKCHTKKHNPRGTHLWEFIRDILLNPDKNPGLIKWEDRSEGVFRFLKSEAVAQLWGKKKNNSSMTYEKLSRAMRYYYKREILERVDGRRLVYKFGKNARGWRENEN
Method in brief: as §1

SPI1 = SPI1 (Homo sapiens, UniProt P17947 1-270); conditions: protein: recombinant; tags: N-terminal GST; dsDNA, one strand shown
Method in brief: as §1

SPIB = SPIB (Homo sapiens, UniProt Q01892 1-262); conditions: protein: recombinant; tags: N-terminal GST; dsDNA, one strand shown
Method in brief: as §1

ELK3 = molecular target: T6, ELK3 (Homo sapiens, UniProt P41970 1-407); conditions: protein: recombinant; tags: N-terminal GST; dsDNA, one strand shown
T6 sequence: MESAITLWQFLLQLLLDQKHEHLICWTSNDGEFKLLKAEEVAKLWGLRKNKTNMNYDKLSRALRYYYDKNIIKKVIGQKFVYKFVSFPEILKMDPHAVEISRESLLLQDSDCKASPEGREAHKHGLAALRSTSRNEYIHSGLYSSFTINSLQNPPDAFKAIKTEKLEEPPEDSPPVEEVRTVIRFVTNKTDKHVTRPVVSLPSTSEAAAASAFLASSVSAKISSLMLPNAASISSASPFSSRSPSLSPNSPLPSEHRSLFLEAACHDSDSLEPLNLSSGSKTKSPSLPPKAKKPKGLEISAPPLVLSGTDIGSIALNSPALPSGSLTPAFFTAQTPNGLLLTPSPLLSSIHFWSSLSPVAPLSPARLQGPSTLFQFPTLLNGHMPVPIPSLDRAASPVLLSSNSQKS
Method in brief: as §1

FEV = molecular target: T7, FEV (Homo sapiens, UniProt Q99581 1-238); conditions: protein: recombinant; tags: N-terminal GST; dsDNA, one strand shown
T7 sequence: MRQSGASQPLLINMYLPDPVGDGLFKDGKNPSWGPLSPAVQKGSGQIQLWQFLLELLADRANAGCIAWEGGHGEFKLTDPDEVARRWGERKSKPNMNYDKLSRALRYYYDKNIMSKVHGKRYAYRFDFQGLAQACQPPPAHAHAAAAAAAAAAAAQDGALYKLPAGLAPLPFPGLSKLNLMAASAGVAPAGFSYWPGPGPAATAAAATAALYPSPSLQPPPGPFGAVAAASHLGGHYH
Method in brief: as §1

ETV5 = ETV5 (Homo sapiens, UniProt P41161 1-510); conditions: protein: recombinant; tags: N-terminal GST; dsDNA, one strand shown
Method in brief: as §1

HSF1 = HSF1 (Homo sapiens, UniProt Q00613 1-529); conditions: protein: recombinant; tags: N-terminal GST; chain copies: 3; dsDNA, one strand shown
Method in brief: as §1

SPIC = molecular target: T8, SPIC (Homo sapiens, UniProt Q8N5J4 1-248); conditions: protein: recombinant; tags: N-terminal GST; dsDNA, one strand shown
T8 sequence: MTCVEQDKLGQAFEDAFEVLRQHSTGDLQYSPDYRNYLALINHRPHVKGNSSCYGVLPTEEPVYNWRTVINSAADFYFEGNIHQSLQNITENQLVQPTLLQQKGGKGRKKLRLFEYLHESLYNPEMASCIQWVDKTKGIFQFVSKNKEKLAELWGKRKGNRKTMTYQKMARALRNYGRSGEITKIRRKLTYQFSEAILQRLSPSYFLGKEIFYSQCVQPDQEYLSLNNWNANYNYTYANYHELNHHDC
Method in brief: as §1

ELF4 = ELF4 (Homo sapiens, UniProt Q99607 1-663); conditions: protein: recombinant; tags: N-terminal GST; dsDNA, one strand shown
Method in brief: as §1

ELK4 = molecular target: T9, ELK4 (Homo sapiens, UniProt P28324-2 1-405); conditions: protein: recombinant; tags: N-terminal GST; dsDNA, one strand shown
T9 sequence: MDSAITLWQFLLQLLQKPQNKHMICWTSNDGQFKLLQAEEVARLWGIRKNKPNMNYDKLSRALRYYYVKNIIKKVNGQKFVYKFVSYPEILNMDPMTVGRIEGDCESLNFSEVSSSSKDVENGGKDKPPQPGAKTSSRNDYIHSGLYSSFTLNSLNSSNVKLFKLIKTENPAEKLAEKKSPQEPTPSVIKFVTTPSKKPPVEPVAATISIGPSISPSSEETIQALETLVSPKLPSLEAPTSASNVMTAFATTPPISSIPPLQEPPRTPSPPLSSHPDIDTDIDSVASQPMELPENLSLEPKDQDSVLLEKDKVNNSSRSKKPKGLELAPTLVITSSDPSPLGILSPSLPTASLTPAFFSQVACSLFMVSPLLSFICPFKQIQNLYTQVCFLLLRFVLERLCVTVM
Method in brief: as §1

ETV2 = molecular target: T10, ETV2 (Homo sapiens, UniProt O00321 1-342); conditions: protein: recombinant; tags: N-terminal GST; dsDNA, one strand shown
T10 sequence: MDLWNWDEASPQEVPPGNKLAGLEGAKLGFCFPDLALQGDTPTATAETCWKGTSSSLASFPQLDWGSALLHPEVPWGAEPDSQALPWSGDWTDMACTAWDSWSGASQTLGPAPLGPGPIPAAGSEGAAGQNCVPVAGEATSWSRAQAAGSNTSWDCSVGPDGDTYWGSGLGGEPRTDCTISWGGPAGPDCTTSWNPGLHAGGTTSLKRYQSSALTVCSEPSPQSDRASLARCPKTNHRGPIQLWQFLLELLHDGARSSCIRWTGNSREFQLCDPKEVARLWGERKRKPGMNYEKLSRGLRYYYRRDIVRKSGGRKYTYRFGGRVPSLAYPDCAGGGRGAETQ
Method in brief: as §1

ELF3 = molecular target: T11, ELF3 (Homo sapiens, UniProt P78545 1-371); conditions: protein: recombinant; tags: N-terminal GST; dsDNA, one strand shown
T11 sequence: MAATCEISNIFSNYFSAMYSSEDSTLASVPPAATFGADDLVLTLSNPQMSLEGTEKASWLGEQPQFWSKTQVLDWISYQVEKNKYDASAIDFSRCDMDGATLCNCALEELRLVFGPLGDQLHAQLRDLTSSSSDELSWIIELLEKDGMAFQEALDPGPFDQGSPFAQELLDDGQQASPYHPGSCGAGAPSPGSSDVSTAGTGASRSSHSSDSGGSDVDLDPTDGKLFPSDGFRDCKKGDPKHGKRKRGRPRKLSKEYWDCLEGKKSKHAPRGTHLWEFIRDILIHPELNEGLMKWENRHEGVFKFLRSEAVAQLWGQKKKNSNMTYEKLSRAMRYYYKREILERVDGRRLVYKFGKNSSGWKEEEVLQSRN
Method in brief: as §1

CRX = CRX (Homo sapiens, UniProt O43186 1-299); conditions: protein: recombinant; tags: N-terminal GST; dsDNA, one strand shown
Method in brief: as §1

ETV1 = ETV1 (Homo sapiens, UniProt P50549 1-477); conditions: protein: recombinant; tags: N-terminal GST; dsDNA, one strand shown
Method in brief: as §1

Sequence of ETV5 (P41161 whole entry): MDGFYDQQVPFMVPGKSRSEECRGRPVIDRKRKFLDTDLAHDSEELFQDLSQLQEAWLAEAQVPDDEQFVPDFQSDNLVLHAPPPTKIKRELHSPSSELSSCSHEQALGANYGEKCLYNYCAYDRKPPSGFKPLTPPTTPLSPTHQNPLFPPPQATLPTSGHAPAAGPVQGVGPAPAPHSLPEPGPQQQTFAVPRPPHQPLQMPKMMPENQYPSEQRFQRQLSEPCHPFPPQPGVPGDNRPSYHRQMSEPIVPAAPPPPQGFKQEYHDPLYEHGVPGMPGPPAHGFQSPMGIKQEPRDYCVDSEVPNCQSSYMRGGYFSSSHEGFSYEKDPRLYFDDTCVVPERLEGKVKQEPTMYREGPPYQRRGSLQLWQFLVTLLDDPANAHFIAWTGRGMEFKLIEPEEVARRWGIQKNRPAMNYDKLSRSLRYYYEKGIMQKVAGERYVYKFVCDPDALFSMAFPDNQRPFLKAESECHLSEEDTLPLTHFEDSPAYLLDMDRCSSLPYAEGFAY
Sequence of ELF1 (P32519 whole entry): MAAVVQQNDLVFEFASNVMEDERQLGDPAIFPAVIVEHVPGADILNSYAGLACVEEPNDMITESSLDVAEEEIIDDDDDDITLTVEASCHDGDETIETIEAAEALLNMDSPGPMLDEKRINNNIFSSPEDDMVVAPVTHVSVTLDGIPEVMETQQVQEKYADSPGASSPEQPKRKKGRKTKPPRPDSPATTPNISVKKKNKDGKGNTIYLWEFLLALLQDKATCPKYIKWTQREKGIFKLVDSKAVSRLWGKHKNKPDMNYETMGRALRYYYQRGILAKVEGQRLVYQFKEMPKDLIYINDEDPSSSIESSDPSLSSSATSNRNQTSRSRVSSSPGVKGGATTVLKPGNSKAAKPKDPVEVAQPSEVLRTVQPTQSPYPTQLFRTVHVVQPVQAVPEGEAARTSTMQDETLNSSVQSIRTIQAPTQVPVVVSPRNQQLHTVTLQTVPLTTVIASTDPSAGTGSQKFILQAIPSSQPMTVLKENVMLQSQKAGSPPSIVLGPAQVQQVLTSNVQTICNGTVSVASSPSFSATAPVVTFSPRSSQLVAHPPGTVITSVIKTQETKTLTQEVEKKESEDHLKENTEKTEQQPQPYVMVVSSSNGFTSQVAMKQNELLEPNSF
Sequence of CRX (O43186 whole entry): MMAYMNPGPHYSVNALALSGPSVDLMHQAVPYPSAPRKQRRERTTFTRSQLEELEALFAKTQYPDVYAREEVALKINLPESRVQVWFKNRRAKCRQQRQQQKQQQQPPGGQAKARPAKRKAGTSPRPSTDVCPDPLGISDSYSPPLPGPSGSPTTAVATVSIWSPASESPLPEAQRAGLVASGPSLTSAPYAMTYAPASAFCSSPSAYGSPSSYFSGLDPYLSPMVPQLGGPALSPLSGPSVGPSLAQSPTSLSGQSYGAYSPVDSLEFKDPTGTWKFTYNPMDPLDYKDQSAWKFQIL
Sequence of ELF4 (Q99607 whole entry): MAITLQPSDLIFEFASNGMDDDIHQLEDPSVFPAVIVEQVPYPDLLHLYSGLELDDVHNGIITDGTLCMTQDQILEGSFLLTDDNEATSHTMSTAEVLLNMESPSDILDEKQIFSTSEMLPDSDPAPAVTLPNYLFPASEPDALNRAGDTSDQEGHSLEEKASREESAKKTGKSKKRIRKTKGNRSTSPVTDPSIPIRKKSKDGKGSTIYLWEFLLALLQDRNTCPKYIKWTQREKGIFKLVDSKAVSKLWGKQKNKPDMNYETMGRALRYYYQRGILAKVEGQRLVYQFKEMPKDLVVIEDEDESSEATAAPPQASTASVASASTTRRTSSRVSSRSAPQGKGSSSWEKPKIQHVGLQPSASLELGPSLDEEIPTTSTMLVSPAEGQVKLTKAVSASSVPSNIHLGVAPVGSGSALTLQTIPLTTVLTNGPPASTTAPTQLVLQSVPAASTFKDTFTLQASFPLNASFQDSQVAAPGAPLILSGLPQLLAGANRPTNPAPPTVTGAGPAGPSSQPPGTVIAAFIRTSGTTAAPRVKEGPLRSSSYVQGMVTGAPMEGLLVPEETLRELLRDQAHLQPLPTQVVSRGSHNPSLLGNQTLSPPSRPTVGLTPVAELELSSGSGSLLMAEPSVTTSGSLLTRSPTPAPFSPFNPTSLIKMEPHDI
Sequence of HSF1 (Q00613 whole entry): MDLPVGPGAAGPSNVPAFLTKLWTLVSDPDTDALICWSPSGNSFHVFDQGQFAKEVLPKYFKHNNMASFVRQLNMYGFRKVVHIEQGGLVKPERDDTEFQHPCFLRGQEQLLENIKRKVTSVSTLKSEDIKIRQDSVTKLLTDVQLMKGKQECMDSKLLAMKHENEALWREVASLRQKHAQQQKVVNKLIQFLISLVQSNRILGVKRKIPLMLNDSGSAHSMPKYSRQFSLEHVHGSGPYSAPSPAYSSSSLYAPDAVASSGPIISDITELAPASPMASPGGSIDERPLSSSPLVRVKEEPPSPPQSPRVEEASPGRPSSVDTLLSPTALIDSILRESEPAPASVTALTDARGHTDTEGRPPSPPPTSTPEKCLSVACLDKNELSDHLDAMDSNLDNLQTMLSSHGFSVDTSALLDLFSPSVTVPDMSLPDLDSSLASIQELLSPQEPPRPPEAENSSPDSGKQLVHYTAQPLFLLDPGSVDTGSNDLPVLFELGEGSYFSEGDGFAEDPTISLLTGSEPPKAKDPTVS
Sequence of ETV1 (P50549 whole entry): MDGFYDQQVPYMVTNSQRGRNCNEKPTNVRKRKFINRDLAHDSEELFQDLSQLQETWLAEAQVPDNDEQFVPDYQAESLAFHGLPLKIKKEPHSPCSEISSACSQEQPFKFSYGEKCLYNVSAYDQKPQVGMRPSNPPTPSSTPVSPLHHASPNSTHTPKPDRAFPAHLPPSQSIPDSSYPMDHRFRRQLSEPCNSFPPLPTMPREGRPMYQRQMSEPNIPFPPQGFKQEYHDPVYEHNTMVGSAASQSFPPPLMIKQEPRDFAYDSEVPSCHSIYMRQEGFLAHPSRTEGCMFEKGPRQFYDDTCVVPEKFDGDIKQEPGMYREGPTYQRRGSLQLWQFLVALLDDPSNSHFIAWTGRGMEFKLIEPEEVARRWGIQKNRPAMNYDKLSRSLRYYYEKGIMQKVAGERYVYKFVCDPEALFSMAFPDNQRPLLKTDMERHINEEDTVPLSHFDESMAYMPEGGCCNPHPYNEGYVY
Sequence of SPIB (Q01892 whole entry): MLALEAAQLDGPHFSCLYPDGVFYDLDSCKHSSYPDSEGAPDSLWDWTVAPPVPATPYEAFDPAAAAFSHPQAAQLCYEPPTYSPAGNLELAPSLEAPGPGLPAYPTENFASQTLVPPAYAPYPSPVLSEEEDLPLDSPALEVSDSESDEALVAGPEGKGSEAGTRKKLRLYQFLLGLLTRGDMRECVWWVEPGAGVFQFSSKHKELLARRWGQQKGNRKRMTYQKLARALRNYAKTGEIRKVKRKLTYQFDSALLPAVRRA

TTCACC
binding signal (FLI1): 1.35 fold enrichment (6-mer frequency, TF over GST control)
binding signal (ELK1): 1.39 fold enrichment (6-mer frequency, TF over GST control)
binding signal (GABPA): 1.34 fold enrichment (6-mer frequency, TF over GST control)
binding signal (ERG): 1.38 fold enrichment (6-mer frequency, TF over GST control)
binding signal (ELF1): 1.39 fold enrichment (6-mer frequency, TF over GST control)
binding signal (EHF): 1.19 fold enrichment (6-mer frequency, TF over GST control)
binding signal (SPI1): 1.4 fold enrichment (6-mer frequency, TF over GST control)
binding signal (SPIB): 1.28 fold enrichment (6-mer frequency, TF over GST control)
binding signal (ELK3): 1.32 fold enrichment (6-mer frequency, TF over GST control)
binding signal (FEV): 1.39 fold enrichment (6-mer frequency, TF over GST control)
binding signal (ETV5): 1.33 fold enrichment (6-mer frequency, TF over GST control)
binding signal (HSF1): 1.14 fold enrichment (6-mer frequency, TF over GST control)
binding signal (SPIC): 1.34 fold enrichment (6-mer frequency, TF over GST control)
binding signal (ELF4): 1.44 fold enrichment (6-mer frequency, TF over GST control)
binding signal (ELK4): 1.36 fold enrichment (6-mer frequency, TF over GST control)
binding signal (ETV2): 1.36 fold enrichment (6-mer frequency, TF over GST control)
binding signal (ELF3): 1.57 fold enrichment (6-mer frequency, TF over GST control)
binding signal (CRX): 1.17 fold enrichment (6-mer frequency, TF over GST control)
binding signal (ETV1): 1.4 fold enrichment (6-mer frequency, TF over GST control)
